This is part of a sample that, as a whole, favours compounds with a hit. Of some 83,000 tested, about 20% had one in any assay.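 Compound tested at a single concentration for 48 hours in 96-well plates; a percent growth value below 10 was scored as active.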 A number with no mark means an inactive call. The source made the active and inactive calls.

In the test the test system is MDA-MB-468 breast. Briefly: NCI-60 one-dose screen, 48 h (100 = growth as untreated, 0 = no growth, -100 = all killed). Particulars: 10 µM unless noted.
With `COc1ccc2nc3cc(Cl)ccc3c(N3CCN(c4nccc(Nc5ccc(Cl)cc5)n4)CC3)c2c1`, the growth is 82.8%.
The figure for `CCn1cc(C(=O)N/N=C/c2cccs2)c(=O)c2cc(F)c(N3CCNC(C)C3)c(F)c21` (stereo not given) is 55.1%; for `CN1CCN(Cc2ccc(NC(=O)c3cncc(C#Cc4cnc5ccc(Cl)nn45)c3)cc2C(F)(F)F)CC1` it is -20.1% (active).
For `O=c1[nH]c(=S)[nH]c(O)c1/C=C1\C=Nc2ccccc21`, the growth was 103%.
Take `O=[N+]([O-])c1ccc(/C(=C/c2ccccc2)[n+]2ccccc2)cc1`: the growth was 101%.
Consider `CCN(CC)CC#CCOC(=O)[C@]1(C)CCC[C@]2(C)c3ccc(C(C)C)cc3CC[C@@H]12`, for which the growth is 65.3%.
As for `Cc1nn(CCO)c(C)c1N=[N+]([O-])c1c(C)nn(CCO)c1C`, the growth is -59% (active).
Turning to `COc1ccc(-c2nn(-c3cccc(Cl)c3)cc2-c2cc(-c3ccccc3)nc(N)n2)cc1`, the growth was 30%.
For the molecule `Cc1cc(N(CCCNc2ccnc3cc(Cl)ccc23)Cc2cccs2)nc(Cl)n1`, the growth is 1.63% (active).
The figure for `CC1=C(C(=O)Nc2nc(-c3ccc(Cl)cc3)cs2)[C@H](c2ccc(O)cc2)NC(=O)N1` is 95%; for `C/C(=N/NC(N)=O)c1ccco1` it is 110%.
As to `COc1ccc(S(=O)(=O)NCCCNc2nccc(-c3cn(C(C)(C)C)nc3-c3ccc(Cl)c(OC)c3)n2)cc1`, the growth is 76.8%.
The figure for `CCC(=O)Nc1cc(Nc2cc(NC3CC3)n3ncc(C#N)c3n2)ccc1C` is 1.64% (active).
Regarding `COc1ccc(C)cc1NC(=O)SC(C)C`, the growth is 91.9% [100 µM].
Take `COc1ccc(/C=N\NC(=O)CN2CCN(c3cc4c(cc3F)c(=O)c(C(=O)N/N=C/c3ccc(OC)cc3)cn4C3CC3)CC2)cc1`: the growth was 84.3%.
Then `COc1ccc(/C=C/C(=O)c2cccc(OCCCCOc3cccc(C(=O)/C=C/c4ccc(OC)c(OC)c4)c3)c2)cc1OC`, with 23.1%; and `C=C1C(=O)O[C@H]2[C@H]1CC/C(CNC(=O)/C=C/c1ccccc1)=C\CC[C@@]1(C)O[C@@H]21`, with -30.2% (active).
For the molecule `O=C(Nc1ccc(-n2ccc3c(NC(=O)c4ccccc4)ncnc32)cc1)Nc1cccc(Cl)c1Cl`, the growth was -35.7% (active).
For the molecule `CC(C)(C)[Si](C)(C)OC1[C@@H](O[Si](C)(C)C(C)(C)C)[C@@H](CNC(=O)NC(=O)CCl)O[C@H]1n1cnc2c(NC(=O)Nc3ccccc3)ncnc21` (stereo not given in full), the growth is -64.6% (active).
For the molecule `CCOC(=O)Oc1c(OC)cc(C(=O)c2ccc(OC)c(O)c2OC)cc1OC`, the growth was 19.8%.
Then `CCN(CC)CCCC(C)Nc1c(-c2ccccc2)cnc2cc(Cl)ccc12` (stereo not given), with 44.4%.
Consider `O=C1c2ccccc2C(=O)c2cc(Cn3cc[n+](Cc4ccc5ccccc5c4)c3)ccc21`, for which the growth was -32.2% (active).
On to `C=CCN1C=CC(=O)[C@H](O[Si](C)(C)C(C)(C)C)[C@@H]1/C=C/c1ccccc1`, for which the growth is -72.9% [100 µM] (active).
With `COc1ccc(-c2cs/c(=N\N=C\c3ccc(O)cc3O)n2/N=C/c2ccc(O)cc2O)cc1`, the growth was -23.3% (active).
On to `O=C(CCl)N1c2ccccc2Sc2ccc3ccccc3c21`, for which the growth was -76.1% (active).
The figure for `O=C1/C(=C/c2ccccn2)SC(=S)N1N1CCOCC1` is 101%.
Take `COc1ccc(NC(=O)n2nc(/C=C\c3ccc(O)c(OC)c3)cc2/C=C\c2ccc(O)c(OC)c2)cc1`: the growth is 34.7%.
For the molecule `COc1ccc(-c2nnc(SCC(=O)Nc3ccc(C(=O)/C=C/c4ccc(Cl)cc4)cc3)o2)cc1OC`, the growth is 99.4%.
For `COc1cc(/C=C2\COc3ccc(O)cc3C2=O)cc(OC)c1`, the growth is 54.1%.
The figure for `CCOC(=O)/C=C1\S/C(=N\Nc2cc(=O)[nH]c3ccc(Cl)cc23)N(c2ccccc2)C1=O` is 80.8%; for `Cc1[nH]c(C(=O)Nc2ccccc2OCc2cccc(C(=O)NC3CCCNC3)c2)c(Cl)c1Cl` (stereo not given) it is -80.6% (active).
Then `O=Nc1c(O)c(Cl)cc2ccccc12`, with -7.81% (active); and `COc1ccc2c(c1)C/C(=C\c1cc(-c3cc(OC)c(OC)c(OC)c3)n[nH]1)C2=O`, with 68.8%; and `COc1ccc(-c2cn3c(C(=O)Nc4ccccc4Cl)c(-c4ccccc4)c4c3n2CCCC4)cc1`, with 84.1%.
Then `CCCCNC(=O)NS(=O)(=O)c1ccc(N2N=C(c3ccc(C)cc3C)CC2c2ccc(OC)cc2)cc1` (stereo not given), with 65.1%.

These data come from PubChem BioAssay (NCI).
